Consider 16 molecules from PubChem BioAssay (NCATS).

The structures appear in SMILES notation. The source made the active and inactive calls. The rule behind the calls is not given here.
Potency is the fitted concentration of half-maximal effect.

This assay concerns HIV-1 nucleocapsid protein NCp7 (binding to TG oligonucleotide). As to the kind of experiment: HIV Nucleocapsid (AID 346).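 Note: potency is for inhibitors that block NC binding and lower polarization.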 Conditions: HIV-1 NC / fluorescein-TGTGTGTG probe, fluorescence polarization. The essentials:
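Fluorescence polarization readout: labelled TG4xF oligo (10 nM) with 100 nM nucleocapsid protein, high-salt (250mM NaCl) Hepes pH 7.5 buffer containing zinc and fresh reducing agents. Compounds added by pin tool; incubation 1 hr, room temperature.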
(In fluorescence polarisation assays a small probe gives low polarisation when free and higher when bound to something large.)
For `CC(=O)N1CCC2(CC1)CCN(c1ccccc1)CC2`, the Potency is > 20 µM (inactive).

Take `CC(=O)NCCNc1cc(-c2ccccc2C(F)(F)F)ncn1`: the Potency was > 20 µM (inactive).

For `CN(C)Cc1ccccc1-c1ccc2ncnc(NCc3ccccc3)c2c1`, the Potency is > 20 µM (inactive).

Regarding `COc1ccccc1CNc1cc(-c2ccccc2CN(C)C)ncn1`, the Potency was > 20 µM (inactive).

For the molecule `Cc1nc2cncnc2n(-c2ccccc2)c1=O`, the Potency was > 20 µM (inactive).

For the molecule `COc1ncc2nc(-c3cn(C)c4ccccc34)c(=O)n(Cc3ccc(F)cc3)c2n1`, the Potency was > 20 µM (inactive).

As to `Cc1cccc(CNc2cc(-c3ccc(C(=O)N(C)C)cc3)ncn2)c1`, the Potency is > 20 µM (inactive).

As for `N#Cc1cccc(NC(=O)N2CCCC3(CCN(C(=O)c4csnn4)CC3)C2)c1`, the Potency was > 20 µM (inactive).

For `COc1ccc(NC(=O)N2CCCC3(CCN(C(=O)c4cccn4C)CC3)C2)cc1`, the Potency is > 4 µM (inactive).

As to `COc1ccc(Oc2ncc3nc(C)c(=O)n(CCC#N)c3n2)cc1`, the Potency is > 20 µM (inactive).

Take `COc1ccc(CNc2ccnc(-c3ccc(N(C)C)cc3)n2)c(OC)c1`: the Potency was > 20 µM (inactive).

With `FC(F)(F)c1ccccc1-c1cc(NCc2ccccc2)ncn1`, the Potency was > 20 µM (inactive).

In the case of `COc1ccccc1-c1cncnc1NCc1cccs1`, the Potency is > 20 µM (inactive).

For `COc1ccccc1-c1nccc(NCc2cnc(C)cn2)n1`, the Potency is > 20 µM (inactive).

For `O=S(=O)(c1ccccc1)N1CCC[C@@]2(CCN(Cc3cc(C(F)(F)F)cc(C(F)(F)F)c3)C2)C1`, the Potency was > 20 µM (inactive).

As to `COc1ccc(-c2nc3cnc(N4CCOCC4)nc3n(-c3ccccc3)c2=O)cc1`, the Potency is > 20 µM (inactive).
